From PubChem BioAssay
D2 antagonist = HTS Assay for Allosteric Antagonists of the Human D2 Dopamine Receptor: Primary Screen for Antagonists; D(2) dopamine receptor (Homo sapiens), P14416; HEK293 TREx D2 cells, calcium flux, dopamine EC80; inhibition, % at 10 µM; 340,000 tested, 2% active; in the data active means inhibition above about 30%; inactive means below that, where a call was filed
Target sequence (P14416 whole entry, looked up): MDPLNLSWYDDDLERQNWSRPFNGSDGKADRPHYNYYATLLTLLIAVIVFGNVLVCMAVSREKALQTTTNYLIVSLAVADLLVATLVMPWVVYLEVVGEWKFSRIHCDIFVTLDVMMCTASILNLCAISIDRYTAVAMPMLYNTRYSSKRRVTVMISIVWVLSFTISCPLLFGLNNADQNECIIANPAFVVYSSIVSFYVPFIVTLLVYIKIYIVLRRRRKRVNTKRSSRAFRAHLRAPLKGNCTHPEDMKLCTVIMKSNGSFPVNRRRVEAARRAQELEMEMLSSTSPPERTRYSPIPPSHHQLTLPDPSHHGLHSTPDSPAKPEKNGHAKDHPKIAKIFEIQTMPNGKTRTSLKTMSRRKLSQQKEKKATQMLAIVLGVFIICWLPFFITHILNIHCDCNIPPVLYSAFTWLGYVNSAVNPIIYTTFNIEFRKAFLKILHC
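In this primary screen, negative modulation is detected by tracking calcium flux after an EC80 dopamine challenge in inducible HEK293 T-REx D2 cells preexposed to test compound for 180 s.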
D2 PAM-1 = HTS Assay for Positive Allosteric Modulators of the Human D2 Dopamine Receptor: Primary Screen for Potentiators; AID 485347, 2010; D(2) dopamine receptor (Homo sapiens), P14416; HEK293 T-REx D2, calcium flux, EC20 dopamine potentiation; potentiation, % at 10 µM; 340,000 tested, 0.34% active;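 active means potentiation over 3 SD above the plate norm, cut at about 30% in these data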
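Using a no-wash calcium dye in inducible, force-coupled HEK293 Trex cells expressing D2, we tracked fluorescence each second for 180 s after compound, then for 180 s after EC20 dopamine to detect augmented signalling.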
D2 ag-1 = Beta-Arrestin HTS for Positive Allosteric Modulators of the Human D2 Dopamine Receptor: Agonists; DiscoveRx PathHunter D2 beta-arrestin, luminescence, 90 min; 100% = 57 uM dopamine signal; D(2) dopamine receptor (Homo sapiens), P14416; activation, % (no concentration beside the values); 360,000 tested, 0.084% active; in the data active means activation above about 40%; inconclusive means between about 15% and that limit
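DiscoveRx PathHunter D2 beta-arrestin cells (2,100/well) attached overnight, then compound-stimulated 90 min at 37 C in HBSS/10 mM HEPES/0.1% Tween-20 buffer; beta-galactosidase complementation read by luminescence after 1 h at ambient temperature. Dopamine 57 uM final (EC100) as control.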
D2 PAM-2 = Beta-Arrestin HTS for Positive Allosteric Modulators of the Human D2 Dopamine Receptor: Potentiators | AID 624464, 2012 | potentiation, % (concentration not given with the values) | D(2) dopamine receptor (Homo sapiens), P14416 | DiscoveRx D2 beta-arrestin cells, luminescence, 90 min; 100% = 57 uM dopamine signal | 360,000 tested, 0.23% active; in the data active means potentiation above about 50%; inconclusive means mostly about 30% to 49%
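D2 cells co-treated with compound plus 50 nM dopamine (EC20) for 90 min at 37 deg C to detect potentiation. Beta-arrestin recruitment was read as enzyme-fragment luminescence after 1 h at ambient temperature. Full response was set by 57 uM dopamine.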
D2 ag-2 = HTS Assay for Allosteric Agonists of the Human D2 Dopamine Receptor: Primary Screen for Agonists. 340,000 tested, 0.53% active. activation, % at 2 µM. AID 485358, 2010. HEK293 T-REx D2 cells, calcium flux agonist mode. D(2) dopamine receptor (Homo sapiens), P14416;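 active means activation over 3 SD above normal in the single-dose calcium agonist read, cut at about 30% in these data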
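In this primary screen, compounds producing a positive calcium signal within 180 s of addition to tetracycline-induced, force-coupled HEK293 Trex D2 cells are flagged; cells are dye-loaded with a no-wash calcium kit beforehand.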
D3 arrestin ag = qHTS of D3 Dopamine Receptor Agonist: D3 Dopamine Receptor B-arrestin Agonist Confirmatory Assay; 2,300 tested, 4% active; AID 720506, 2013; Potency, µM (highest dose often 76.9 µM), usual class: activators; shares compounds with D2 ag-2; DiscoveRx D3 beta-arrestin cells, luminescence, 90 min; further: nearly all actives have a fitted effect of over 70% in size
D2 ag-3 = qHTS of D3 Dopamine Receptor Agonist: D2 Dopamine Receptor B-arrestin Agonist Counterscreen; DiscoveRx PathHunter D2 beta-arrestin, luminescence, 90 min; response scale: percent relative to full dopamine signal; shares compounds with D2 ag-2; 2,300 tested, 5.9% active; AID 720507, 2013; Potency, µM (top dose mostly 76.9 µM), most hits filed as activators; further: nearly all actives have a fitted effect of over 70% in size
Hits are given with their value; n = inactive; u = inconclusive; x = no result shown. A selection: hits, their analogues and other compounds. The true share with any hit is near 2.4%. Unless noted, the call rests on the fitted dose curve; in most records, active means well fitted activation curve with a large enough effect; inconclusive means small, poorly fitted or top-dose-only effect; inactive means flat fitted curve, though single readings scatter.

SMILES	D2 antagonist	D2 PAM-1	D2 ag-1	D2 PAM-2	D2 ag-2	D3 arrestin ag	D2 ag-3
O=C(COc1ccc(F)cc1)Nc1ccc(C(=O)OCc2cc(=O)n3nc(C4CC4)sc3n2)cc1	x	n	x	x	n	x	x
Fc1ccccc1-n1ncc2c1ncn1nc(-c3ccccc3Cl)nc21	x	n	x	x	n	x	x
CC(C)n1ncc2c(C(=O)N3CCN(Cc4ccc(Br)s4)CC3)cc(C3CC3)nc21	70	n	u	n	64	n	u
CCCCN(C)C(=O)C1CCN(CCCc2ccccc2)CC1	n	n	n	n	n	n	n
CCCCN1CCNC[C@@H]1c1ccccc1	n	n	n	n	n	n	n
CCNCc1ccccc1OCc1ccccc1	n	n	n	n	n	x	x
COc1ccccc1N1CCN(CC(=O)Nc2ccc(C)c(F)c2)CC1	n	n	n	n	n	x	x
CCCCCCCC/C=C\CCCCCCCC(=O)NCCc1ccc(O)c(O)c1	57	n	100	u	39	4µM	16µM
O=C(C1CCCN(Cc2cccnc2)C1)N1CCCCC1 (configuration not stated)	n	n	n	n	n	n	n
CCCCCCc1cc2cc(-c3nnc(-c4cc(OC)c(OC)c(OC)c4)o3)c(=O)oc2cc1O	n	n	n	n	n	x	x
CC(C)(OC(=O)c1ccc(F)cc1)c1cc2ccccc2c(=O)o1	n	n	n	n	n	x	x
COc1ccc(C(=O)/C=C/c2cc(OC)c(O)c(OC)c2)c(F)c1	33.3	n	n	n	n	n	n
CCOC(=O)N1CCC(c2cc(=O)n3[nH]cc(C(=O)OC)c3n2)CC1	n	n	n	n	n	x	x
COC(=O)CSCc1nc(-c2ccc(C(=O)OC)cc2)oc1C	x	n	x	x	n	x	x
Nc1[nH]n2c(=O)c3c(nc2c1N=Nc1ccc(Cl)cc1)CCCC3	n	n	n	n	n	x	x
COCc1cc(C)nc(SCc2ccc(F)cc2)c1C#N	42	n	n	n	n	n	n
CCCNC(=O)C(Cc1ccc(I)cc1)NC(=O)c1ccc(C#N)cc1 (configuration not stated)	n	n	n	n	n	n	n
CC(CNC(=O)c1ccc2nc(Cc3ccccc3)oc2c1)c1ccccc1 (configuration not stated)	x	n	x	x	x	x	x
COc1cc(/C=N/Nc2nc(C)cc(C)n2)ccc1OC(=O)c1ccco1	n	n	n	n	n	x	x
CCCc1nc2ccc(C)cn2c1Cc1cccc(Cl)c1	x	x	n	n	x	x	x
CC1(C)Cc2c(sc(/N=C/N3CCCCCC3)c2C#N)C(C)(C)N1	n	n	n	n	n	x	x
Cc1ccc(C(=O)N2CCN(Cc3ccc4c(c3)OCO4)CC2)o1	x	x	n	n	x	n	n
CC(=O)Nc1ccc(S(=O)(=O)N2CCC3(CC2)CC(=O)c2ccccc2O3)cc1	n	n	n	n	n	x	x
COc1ccc(NC(=O)C(=O)NCCN2CCN(C(=O)c3ccco3)CC2)cc1	n	n	n	n	39	5µM	n
Cc1[nH]nc2c1C1(CCN(Cc3ccccc3)CC1)C(C#N)=C(N)O2	x	x	n	n	x	n	n
SMILES	D2 antagonist	D2 PAM-1	D2 ag-1	D2 PAM-2	D2 ag-2	D3 arrestin ag	D2 ag-3
CC/C(=N\NC(=O)COc1ccc(Br)cc1)c1ccc(OC)c(OC)c1	x	x	n	n	x	x	x
CC1(C)CC(=O)c2sc(NC(=O)c3cccs3)nc2C1	n	n	n	n	52	u	n
COc1ccc(N(CC(=O)NCCOc2ccccc2)S(=O)(=O)c2ccc(C)cc2)cc1	n	n	n	n	n	n	n
Cc1nn(CCCC(=O)Nc2cccc(F)c2)c(=O)c2c1sc1ccccc12	x	n	x	x	n	x	x
Nc1nc(CN2CCN(c3ccccc3)CC2)nc(Nc2ccc(Cl)cc2)n1	77	n	43	u	64	u	18µM
CCc1ccc(N/C(=N/c2nc(C)cc(C)n2)NC(C)=O)cc1	n	n	n	n	n	x	x
O=C(CCc1ccccc1)NNC(=S)NCc1ccc(Cl)cc1	n	n	n	n	n	x	x
COCc1c(C(=O)N2CCN(Cc3ccc4c(c3)OCO4)CC2)oc2ccccc12	70	n	46	n	70	n	10µM
CC(C)c1cccc(C(C)C)c1OC(=O)[C@H]1OC(C(C)(C)C)=C[C@@H]1c1ccccc1	n	n	n	n	n	x	x
Cc1ccc(C)c(OCC(O)CN2CCc3ccccc3C2)c1C (configuration not stated)	n	n	n	n	n	x	x
O=C(CCN1CCN(c2ccccc2F)CC1)Nc1ccccc1Cl	88	n	n	n	70	n	n
COc1cccc2c1cc1c(=O)n(CC(=O)N3CCC(C)CC3)nc(C)n12	x	n	u	n	x	n	u
CCCC(=O)Nc1ccc2c(c1)nc(CCN1CCN(c3ccccn3)CC1)n2C	47	n	n	n	67	u	u
OC(CSc1ccccc1Cl)CN1CCN(c2ccccc2F)CC1 (configuration not stated)	74	n	u	n	63	45µM	u
CN(C)S(=O)(=O)c1cc(NC(=O)CN2CCN(c3ccc(O)cc3)CC2)ccc1Cl	n	n	n	n	n	x	x
C/C(=N/NC(=O)c1nnn(-c2nonc2N)c1-c1ccccc1)c1ccncc1	n	n	n	n	n	x	x
O=C(Nc1nc2ccc(S(=O)(=O)N3CCCC3)cc2s1)c1cccs1	n	n	n	n	n	x	x
